The whole screen tested about 5,500 compounds, of which about 2,000 (36%) were called active. Another 18% or so got no clear call; they are omitted. Rule as the data show it: active = normalized growth mostly below about 0.91 (no sharp cut-off); inconclusive = no clear call, values can overlap the other calls; inactive = mostly above about 0.92. This is one part of the list.
Test: chemical genetic growth profiling, strain panel (AID 1159580);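 also: tested at 20 µM; growth read once vehicle control cultures reached saturation at 30 °C; 1 = growth at the plate median or of vehicle wells; lower values mean less growth of the strain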
Conditions: growth OD

Measured: normalized growth

COc1ccc2c(C)cc(=O)oc2c1
inactive: S. cerevisiae deletion strains, locus YJL187C, strain SWE1 (second series), hits give low values 1.02 | S. cerevisiae deletion strains, locus YJL187C, strain SWE1, hits give low values 0.997 | S. cerevisiae deletion strains, locus YJR066W, strain TOR1, hits give low values 0.933 | S. cerevisiae deletion strains, locus YKL009W, strain mrt4, hits give low values 1.02 | S. cerevisiae deletion strains, locus YKL068W, hits give low values 1.03 | S. cerevisiae deletion strains, locus YKL085W, strain MDH1 (second series), hits give low values 1.01 | S. cerevisiae deletion strains, locus YKL085W, strain MDH1, hits give low values 1.01 | S. cerevisiae deletion strains, locus YKL160W, strain elf1, hits give low values 1 | S. cerevisiae deletion strains, locus YKL190W, strain CNB1, hits give low values 1 | S. cerevisiae deletion strains, locus YKR001C, strain vps1, hits give low values 1.03 | S. cerevisiae deletion strains, locus YKR026C, strain gcn3, hits give low values 0.991 | S. cerevisiae deletion strains, locus YKR091W, strain srl3, hits give low values 0.987 | S. cerevisiae deletion strains, locus YLL001W, strain dnm1, hits give low values 0.986 | S. cerevisiae deletion strains, locus YLL026W, hits give low values 1 | S. cerevisiae deletion strains, locus YLL041C, strain sdh2, hits give low values 0.993 | S. cerevisiae deletion strains, locus YLR027C, strain aat2, hits give low values 0.991 | S. cerevisiae deletion strains, locus YLR039C, strain RIC1, hits give low values 1.01 | S. cerevisiae deletion strains, locus YLR058C, strain SHM2, hits give low values 1.01 | S. cerevisiae deletion strains, locus YLR102C, strain apc9, hits give low values 1.04 | S. cerevisiae deletion strains, locus YLR113W, strain HOG1, hits give low values 0.998 | S. cerevisiae deletion strains, locus YLR221C, strain rsa3, hits give low values 0.993 | S. cerevisiae deletion strains, locus YLR258W, strain gsy2, hits give low values 0.972 | S. cerevisiae deletion strains, locus YLR262C, strain YPT6 (second series), hits give low values 0.964 | S. cerevisiae deletion strains, locus YLR268W, strain sec22, hits give low values 1.03 | S. cerevisiae deletion strains, locus YLR320W, strain mms22, hits give low values 1 | S. cerevisiae deletion strains, locus YLR330W, strain CHS5, hits give low values 1.01 | S. cerevisiae deletion strains, locus YLR342W, strain FKS1, hits give low values 0.989 | S. cerevisiae deletion strains, locus YLR357W, strain rsc2, hits give low values 0.966 | S. cerevisiae deletion strains, locus YLR370C, strain arc18, hits give low values 0.997 | S. cerevisiae deletion strains, locus YLR371W, strain rom2, hits give low values 0.998 | S. cerevisiae deletion strains, locus YLR384C, strain iki3, hits give low values 0.996 | S. cerevisiae deletion strains, locus YLR418C, strain cdc73, hits give low values 1.03 | S. cerevisiae deletion strains, locus YML016C, strain PPZ1, hits give low values 1.02 | S. cerevisiae deletion strains, locus YML032C, strain rad52, hits give low values 1.01 | S. cerevisiae deletion strains, locus YML120C, strain ndi1, hits give low values 1.02 | S. cerevisiae deletion strains, locus YML124C, strain tub3, hits give low values 1.02 | S. cerevisiae deletion strains, locus YMR058W, strain fet3, hits give low values 0.987 | S. cerevisiae deletion strains, locus YMR078C, strain ctf18, hits give low values 1.03 | S. cerevisiae deletion strains, locus YMR125W, strain sto1, hits give low values 0.982 | S. cerevisiae deletion strains, locus YMR129W, hits give low values 1.01 | S. cerevisiae deletion strains, locus YMR205C, strain PFK2, hits give low values 0.988 | S. cerevisiae deletion strains, locus YMR223W, strain ubp8, hits give low values 1.02 | S. cerevisiae deletion strains, locus YMR231W, strain pep5, hits give low values 0.988 | S. cerevisiae deletion strains, locus YMR307W, strain GAS1, hits give low values 0.994 | S. cerevisiae deletion strains, locus YNL067W, strain RPL9B, hits give low values 1.01 | S. cerevisiae deletion strains, locus YNL071W, strain lat1, hits give low values 0.976 | S. cerevisiae deletion strains, locus YNL183C, strain NPR1, hits give low values 0.933 | S. cerevisiae deletion strains, locus YNL209W, strain ssb2, hits give low values 1 | S. cerevisiae deletion strains, locus YNL233W, strain BNI4, hits give low values 1.02 | S. cerevisiae deletion strains, locus YNL248C, strain rpa49, hits give low values 0.923 | S. cerevisiae deletion strains, locus YNL250W, strain rad50, hits give low values 1.04 | S. cerevisiae deletion strains, locus YNL271C, strain bni1, hits give low values 1.03 | S. cerevisiae deletion strains, locus YNL298W, strain CLA4, hits give low values 1.01 | S. cerevisiae deletion strains, locus YNL307C, strain MCK1, hits give low values 1.04 | S. cerevisiae deletion strains, locus YNL322C, strain KRE1 (second series), hits give low values 1 | S. cerevisiae deletion strains, locus YNL322C, strain KRE1, hits give low values 1.01 | S. cerevisiae deletion strains, locus YNR049C, strain mso1, hits give low values 0.969 | S. cerevisiae deletion strains, locus YNR052C, strain pop2, hits give low values 1.02 | S. cerevisiae deletion strains, locus YOL012C, strain htz1 0.756 | S. cerevisiae deletion strains, locus YOL147C, strain pex11, hits give low values 1.03 | S. cerevisiae deletion strains, locus YOR001W, strain rrp6, hits give low values 0.97 | S. cerevisiae deletion strains, locus YOR061W, strain CKA2, hits give low values 1.01 | S. cerevisiae deletion strains, locus YOR069W, strain VPS5, hits give low values 1.01 | S. cerevisiae deletion strains, locus YOR070C, strain gyp1, hits give low values 1 | S. cerevisiae deletion strains, locus YOR080W, strain dia2, hits give low values 0.99 | S. cerevisiae deletion strains, locus YOR083W, strain WHI5, hits give low values 0.987 | S. cerevisiae deletion strains, locus YOR106W, strain vam3, hits give low values 0.959 | S. cerevisiae deletion strains, locus YOR136W, strain idh2, hits give low values 1.03 | S. cerevisiae deletion strains, locus YOR144C, strain elg1, hits give low values 1.02 | S. cerevisiae deletion strains, locus YOR184W, strain ser1, hits give low values 1.02 | S. cerevisiae deletion strains, locus YOR231W, strain MKK1, hits give low values 0.954 | S. cerevisiae deletion strains, locus YOR265W, strain rbl2, hits give low values 0.996 | S. cerevisiae deletion strains, locus YOR270C, strain vph1, hits give low values 0.803 | S. cerevisiae deletion strains, locus YOR290C, strain snf2, hits give low values 1 | S. cerevisiae deletion strains, locus YOR316C, strain cot1, hits give low values 1.02 | S. cerevisiae deletion strains, locus YPL051W, strain arl3, hits give low values 1.01 | S. cerevisiae deletion strains, locus YPL078C, strain atp4, hits give low values 0.994 | S. cerevisiae deletion strains, locus YPL106C, strain sse1, hits give low values 0.943 | S. cerevisiae deletion strains, locus YPL240C, strain hsp82, hits give low values 1.01 | S. cerevisiae deletion strains, locus YPL256C, strain CLN2, hits give low values 1.01 | S. cerevisiae deletion strains, locus YPR119W, strain clb2, hits give low values 1.02 | S. cerevisiae deletion strains, locus YPR141C, strain kar3, hits give low values 1.02 | S. cerevisiae deletion strains, locus YPR163C, strain tif3, hits give low values 1.03 | S. cerevisiae deletion strains, locus YPR167C, strain met16, hits give low values 1.02 | S. cerevisiae deletion strains, strain wtn01, hits give low values 1.01 | S. cerevisiae strains, strain wild type, hits give low values 1.01

Reference: PubChem BioAssay AID1159580 (chemical genetic matrix, 2015)
